Data taken from the supplement of paper PMC10498489.
Hit rate of the full screen: of about 2,300 compounds, about 330 (14%) showed activity.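 How the source made its calls: active = median modified Z-score above 1.96; inactive = 1.96 or below.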 These entries were drawn from the full list.

Each compound was assayed on HepG2 Srxn1-GFP reporter cells (+30 nM CDDO-Me) (assay: Srxn1-GFP intensity median modified Z-score relative to plate median; higher = stronger NRF2 / oxidative stress reporter activation, active = hit call of the paper). Settings: 10 µM; exposure time: 24h.
Method in brief: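 In 96-well plates holding 20,000 HepG2 Srxn1-GFP BAC reporter cells per well, compound at 10 μM and an NRF2 activator at 30 nM were added together for 24 h, with DMSO at ≤0.1%, across three replicate plates. After fixation in formaldehyde and Hoechst staining, confocal images were analysed cell by cell for cytoplasmic GFP, and images containing under 100 cells were excluded. Values are replicate medians of the per-plate modified Z-score of GFP intensity, scaled by 1.4826 × median absolute deviation.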

Row | Structure (SMILES) | Srxn1-GFP intensity median modified Z-score
1 | N=c1ccn([C@H]2CC[C@@H](CO)O2)c(=O)[nH]1 [euspeclibcmpd485] | -0.378 (inactive)
2 | Clc1ccc(COC(Cn2ccnc2)c2ccc(Cl)cc2Cl)cc1 (stereo not drawn) [euspeclibcmpd413] | 15.1 (active)
3 | COC(=O)CCC(C)[C@H]1CCC2C3C(C[C@H](O)[C@@]21C)[C@@]1(C)CC[C@@H](O)C[C@H]1C[C@H]3O (stereo partly drawn) [euspeclibcmpd1539] | -0.423 (inactive)
4 | CCCCOc1ccc(CC(O)=NO)cc1 [euspeclibcmpd1071] | 1.55 (inactive)
5 | Oc1cc2c(cc1O)=C1c3ccc(O)c(O)c3OCC1(O)C=2 (stereo not drawn) [euspeclibcmpd1969] | -0.521 (inactive)
6 | C[C@]12C=CC(=O)CC1=CCC1C3C[C@@H](O)[C@](O)(C(=O)CO)[C@@]3(C)C[C@H](O)[C@@]12F (stereo partly drawn) [euspeclibcmpd302] | -0.809 (inactive)
7 | COc1ccc2c(c1)OC/C(=C\c1ccc(OC)c(O)c1)C2=O [euspeclibcmpd1638] | 19.3 (active)
8 | Cc1ccc2c(Br)cc(Br)c(OC(=O)c3ccccc3)c2n1 [euspeclibcmpd2181] | 2.44 (active)
9 | CSc1nc2cc(Cl)c(Oc3cccc(Cl)c3Cl)cc2[nH]1 [euspeclibcmpd1225] | 4.92 (active)
10 | COc1ccc(-c2oc3cc(OC)c(OC)c(OC)c3c(=O)c2OC)cc1 [euspeclibcmpd1578] | 0.25 (inactive)
11 | C[C@]12CCC(=O)CC1=CCC1C2[C@@H](O)C[C@@]2(C)C1CC[C@]2(O)C(=O)COC(=O)CCC(=O)O (stereo partly drawn) [euspeclibcmpd152] | -0.766 (inactive)
12 | Cc1c[nH]c2ccccc12 [euspeclibcmpd1495] | 0.0463 (inactive)
13 | Nc1cc(-c2ccncc2)c[nH]c1=O [euspeclibcmpd524] | -0.435 (inactive)
14 | C=CC/C1=C\C(C)C[C@H](C)C[C@H](OC)[C@H]2O[C@@](O)(C(=O)C(=O)N3CCCCC3C(=O)O[C@H](/C(C)=C/C3CC[C@@H](O)[C@H](OC)C3)[C@H](C)[C@@H](O)CC1=O)[C@H](C)C[C@@H]2OC (stereo partly drawn) [euspeclibcmpd642] | 0.0384 (inactive)
15 | O=c1cc(-c2ccc(O)cc2)oc2ccc(O)cc12 [euspeclibcmpd1816] | 1.7 (inactive)
16 | CCOC(=O)OC(C)OC(=O)C1N2C(=O)C(NC(=O)C(N)c3ccccc3)C2SC1(C)C (stereo not drawn) [euspeclibcmpd983] | 0.627 (inactive)
17 | CC[C@H]1OC(=O)C(C)[C@@H](O[C@H]2C[C@@](C)(OC)[C@@H](O)[C@H](C)O2)[C@H](C)[C@@H](O[C@@H]2O[C@H](C)C[C@H](N(C)C)[C@H]2O)[C@](C)(O)C[C@@H](C)CN(C)[C@H](C)[C@@H](O)[C@]1(C)O (stereo partly drawn) [euspeclibcmpd690] | 1.41 (inactive)
18 | CC1(C)SC2C(NC(=O)[C@@H](NC(=O)N3CCNC3=O)c3ccccc3)C(=O)N2C1C(=O)O (stereo partly drawn) [euspeclibcmpd2116] | -0.415 (inactive)
19 | CCOC(=O)c1c(NC(=O)COC(=O)C(C)NC(N)=O)sc(C(C)=O)c1C (stereo not drawn) | 1.26 (inactive)
20 | COC(=O)[C@H]1[C@H]2C[C@@H]3c4[nH]c5cc(OC)ccc5c4CCN3C[C@H]2C[C@@H](OC(=O)c2cc(OC)c(OC)c(OC)c2)[C@@H]1OC [euspeclibcmpd2385] | 6.53 (active)
21 | CC(=O)N1CCN(c2ccc(OCC3CO[C@](Cn4ccnc4)(c4ccc(Cl)cc4Cl)O3)cc2)CC1 (stereo partly drawn) [euspeclibcmpd169] | 0.674 (inactive)

Row | Structure (SMILES) | Srxn1-GFP intensity median modified Z-score
22 | O=C(O)c1cc(N=Nc2ccc(S(=O)(=O)N=c3cccc[nH]3)cc2)ccc1O [euspeclibcmpd280] | -0.614 (inactive)
23 | CC1C2C(CC3C4CC[C@H]5C[C@@H](O)CC[C@]5(C)C4CC(=O)[C@@]32C)O[C@]12CC[C@@H](C)CO2 (stereo partly drawn) [euspeclibcmpd1427] | -0.425 (inactive)
24 | CC(=O)C1CCC2C3CC=C4C[C@@H](OC(=O)CCC(=O)O)CC[C@]4(C)C3CC[C@]12C (stereo partly drawn) [euspeclibcmpd854] | 1.01 (inactive)
25 | C#C[C@]1(O)CCC2C3CCc4cc(O)ccc4C3CC[C@@]21C (stereo partly drawn) [euspeclibcmpd121] | 0.17 (inactive)
26 | CC(=O)N[C@@H]1[C@@H](OC(C)C(=O)O)[C@H](O)[C@@H](CO)O[C@H]1O (stereo partly drawn) [euspeclibcmpd2433] | -0.153 (inactive)
27 | C[N+](C)(CCOc1ccccc1)Cc1ccccc1 [euspeclibcmpd868] | 2.62 (active)
28 | CCOC(=O)C1=C(C)N=C(C)C(C(=O)OC)C1c1cccc([N+](=O)[O-])c1 (stereo not drawn) [euspeclibcmpd494] | 0.225 (inactive)
29 | CC1(C)C(C(=O)O)N2C(=O)C[C@H]2S1(=O)=O (stereo partly drawn) [euspeclibcmpd473] | -0.4 (inactive)
30 | Cc1cccc(Nc2ccccc2C(=O)OCC#N)c1C | 0.491 (inactive)
31 | CC(=O)O[C@]1(C)CC[C@@]23CC1C(C)(C)[C@@H]2CC[C@H]3C [euspeclibcmpd1510] | 3.58 (active)
32 | C=CC[S+]([O-])CC(N)C(=O)O (stereo not drawn) [euspeclibcmpd2346] | -0.228 (inactive)
33 | COc1c(C/C=C(\C)CCC(=O)O)c(O)c2c(O)occ2c1C [euspeclibcmpd334] | 11.8 (active)
34 | CC(=O)O[C@]1(C(C)=O)CCC2C3=CC(Cl)=C4CC(=O)CC[C@]4(C)C3CC[C@@]21C (stereo partly drawn) [euspeclibcmpd746] | -0.232 (inactive)
35 | Cc1c2oc3c(C)ccc(C(=O)OC(C)C4NC(=O)C(C(C)C)N(C)C(=O)CN(C)C(=O)C5CCCN5C(=O)C(C(C)C)NC4=O)c3[nH]c-2c(C(=O)OC(C)C2NC(=O)C(C(C)C)N(C)C(=O)CN(C)C(=O)C3CCCN3C(=O)C(C(C)C)NC2=O)c(=N)c1=O (stereo not drawn) [euspeclibcmpd955] | -2.39 (inactive)
36 | COC(=O)CC1C(C)(C)C(O)C2CC3=C4CC(O)OC(c5ccoc5)C4(C)CCC3C1(C)C2=O (stereo not drawn) [euspeclibcmpd1860] | 0.479 (inactive)
37 | CCc1c2c(nc3ccc(OC(=O)N4CCC(N5CCCCC5)CC4)cc13)-c1cc3c(c(=O)n1C2)COC(=O)C3(O)CC (stereo not drawn) [euspeclibcmpd1960] | -0.421 (inactive)
38 | CC(C)COCC(CN(Cc1ccccc1)c1ccccc1)N1CCCC1 (stereo not drawn) [euspeclibcmpd972] | -0.387 (inactive)
39 | N=c1[nH]c(=S)c2nc[nH]c2[nH]1 [euspeclibcmpd292] | 28.2 (active)
40 | CC(=O)NC(CCC(N)=O)C(=O)O (stereo not drawn) [euspeclibcmpd1028] | -0.425 (inactive)
41 | COc1cc2[nH]c(N(C)CCCNC(=O)C3CCCO3)nc(=N)c2cc1OC (stereo not drawn) [euspeclibcmpd2275] | -0.081 (inactive)
42 | O=C1CC(=O)c2c(c(O)c3ccccc3c2O)C1=O [euspeclibcmpd1727] | 8.98 (active)

Row | Structure (SMILES) | Srxn1-GFP intensity median modified Z-score
43 | CC(=O)OCC(=O)[C@@]1(O)[C@H](OC(C)=O)CC2C3CC=C4CC(=O)C=C[C@]4(C)[C@@]3(F)[C@@H](O)C[C@@]21C (stereo partly drawn) [euspeclibcmpd1284] | -0.169 (inactive)
44 | NC(Cc1ccc(O)c(O)c1)C(=O)O (stereo not drawn) [euspeclibcmpd949] | -1.39 (inactive)
45 | COc1ccc(-c2cc(=O)c3cc(OC)ccc3o2)cc1 [euspeclibcmpd2272] | -0.0301 (inactive)
46 | Cc1cc(=NC(=O)C2C(=O)c3ccccc3S(=O)(=O)N2C)[nH]o1 (stereo not drawn) [euspeclibcmpd552] | -0.344 (inactive)
47 | CC(C)CCCC(C)[C@H]1CCC2C3CC=C4C[C@@H](O)CC[C@]4(C)C3CC[C@@]21C (stereo partly drawn) [euspeclibcmpd354] | 0.396 (inactive)
48 | Cn1cc(O)[nH]c1=N [euspeclibcmpd1004] | -0.153 (inactive)
49 | CN(C)CCCOc1nn(Cc2ccccc2)c2ccccc12 [euspeclibcmpd892] | -0.182 (inactive)
50 | COc1cc(O)cc(OC)c1OC [euspeclibcmpd1601] | -0.369 (inactive)
51 | COc1cc(O)c(C(=O)C=Cc2ccc(O)c(OC)c2)c(OC)c1 [euspeclibcmpd2193] | -0.497 (inactive)
52 | COc1cc2occ(-c3ccccc3)c(=O)c2c(OC)c1C [euspeclibcmpd2367] | 3.02 (active)
53 | NC(=O)NC(CCC(=O)O)C(=O)O (stereo not drawn) [euspeclibcmpd1209] | 0.184 (inactive)
54 | CC(C)(C)NC(=O)C1CCC2C3CCC4NC(=O)C=C[C@]4(C)C3CC[C@]12C (stereo partly drawn) [euspeclibcmpd849] | -0.292 (inactive)
55 | CC[C@]12CCCN3CCc4c(n(c5ccccc45)[C@](O)(C(=O)OC)C1)[C@@H]32 [euspeclibcmpd1043] | 1.43 (inactive)
56 | COC=C1CS[C@@H]2C(=NC(=O)C(NOC)c3csc(=N)[nH]3)C(=O)N2C1C(=O)OC(C)OC(=O)OC(C)C (stereo partly drawn) [euspeclibcmpd832] | -0.299 (inactive)
57 | CCn1cc(C(=O)O)c(=O)c2cc(F)c(N3CCN(C(=O)CCSC)CC3)cc21 | 0.401 (inactive)
58 | COc1cc(C=CC(=O)CC(=O)C=Cc2ccc(O)c(OC)c2)ccc1O [euspeclibcmpd1307] | 23.5 (active)
59 | Cc1cc(=O)c(C(=O)NC(C(=O)NC2C(=O)N3C(C(=O)O)=C(CSc4nnnn4C)CSC23)c2ccc(O)cc2)c[nH]1 (stereo not drawn) [euspeclibcmpd2006] | -0.441 (inactive)
60 | CCCOc1cc(N)ccc1C(=O)OCCN(CC)CC [euspeclibcmpd379] | 0.431 (inactive)
61 | C[C@@H]1O[C@@H](O[C@H]2[C@@H](Oc3cc(O)c4c(c3)O[C@H](c3ccc(O)cc3)CC4=O)O[C@H](CO)[C@@H](O)[C@@H]2O)[C@H](O)[C@H](O)[C@H]1O [euspeclibcmpd1504] | -0.249 (inactive)
62 | Nc1ccc(S(=O)(=O)N=c2cccc[nH]2)cc1 [euspeclibcmpd279] | -0.029 (inactive)
63 | Cc1cc(C)[nH]c(=NS(=O)(=O)c2ccc(N)cc2)n1 [euspeclibcmpd276] | -0.664 (inactive)
